Drawing on PMC7862700, “An all-to-all approach to the identification of sequence-specific readers for epigenetic DNA modifications on cytosine”, this text covers binding signal for one sequence.

Assay in all cases: DAPPL (digital affinity profiling via proximity ligation, sequencing); 10 mM Tris-HCl pH 7.5, 50 mM NaCl, 1 mM DTT, 4% glycerol, room temperature, 30 min; GST-TFs on glutathione beads, 16-mer random dsDNA library, 0.1% formaldehyde crosslink after washing; high values mean tight binding
One assay deals with T1, FEV (Homo sapiens, UniProt Q99581 1-238).
T1 sequence: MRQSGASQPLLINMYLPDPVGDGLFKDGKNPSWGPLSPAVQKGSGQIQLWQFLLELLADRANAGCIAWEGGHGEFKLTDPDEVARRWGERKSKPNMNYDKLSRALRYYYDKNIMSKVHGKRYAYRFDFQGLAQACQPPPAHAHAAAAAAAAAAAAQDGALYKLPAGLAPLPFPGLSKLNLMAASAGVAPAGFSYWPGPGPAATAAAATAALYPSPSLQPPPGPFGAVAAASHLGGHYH
As to conditions: protein: recombinant; tags: N-terminal GST; dsDNA, one strand shown. In a few lines: (§1)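 Each value of binding signal is a hexamer's read frequency for a factor divided by the same hexamer's frequency in the tag-only sample. Barcoded, bead-captured GST fusions of human transcription factors made in yeast were pooled with that sample and incubated with 200 nmole of a random double-stranded 16-mer DNA library in Tris/NaCl/DTT/glycerol buffer at room temperature for 30 min. Washing, 0.1% formaldehyde crosslinking, proximity ligation, PCR and Illumina NextSeq500 sequencing followed.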

A further assay concerns the target ETV5 (Homo sapiens, UniProt P41161 1-510). As to conditions: protein: recombinant; tags: N-terminal GST; dsDNA, one strand shown. In a few lines: as §1
Another assay has as its target HSF1 (Homo sapiens, UniProt Q00613 1-529). As to conditions: protein: recombinant; tags: N-terminal GST; chain copies: 3; dsDNA, one strand shown. In a few lines:
as §1

For a further assay, the target named is T2, SPIC (Homo sapiens, UniProt Q8N5J4 1-248).
T2 sequence: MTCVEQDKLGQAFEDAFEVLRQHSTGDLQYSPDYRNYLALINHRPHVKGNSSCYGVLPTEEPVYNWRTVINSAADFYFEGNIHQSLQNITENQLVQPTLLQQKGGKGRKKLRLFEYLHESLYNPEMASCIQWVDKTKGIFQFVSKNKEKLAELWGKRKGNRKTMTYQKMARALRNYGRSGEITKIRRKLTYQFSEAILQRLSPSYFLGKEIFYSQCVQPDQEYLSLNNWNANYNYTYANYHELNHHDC
As to conditions: protein: recombinant; tags: N-terminal GST; dsDNA, one strand shown. The method, boiled down:
as §1

A further assay has as its target ELF4 (Homo sapiens, UniProt Q99607 1-663). As to conditions: protein: recombinant; tags: N-terminal GST; dsDNA, one strand shown. In a few lines:
as §1

Another assay deals with T3, ELK4 (Homo sapiens, UniProt P28324-2 1-405).
T3 sequence: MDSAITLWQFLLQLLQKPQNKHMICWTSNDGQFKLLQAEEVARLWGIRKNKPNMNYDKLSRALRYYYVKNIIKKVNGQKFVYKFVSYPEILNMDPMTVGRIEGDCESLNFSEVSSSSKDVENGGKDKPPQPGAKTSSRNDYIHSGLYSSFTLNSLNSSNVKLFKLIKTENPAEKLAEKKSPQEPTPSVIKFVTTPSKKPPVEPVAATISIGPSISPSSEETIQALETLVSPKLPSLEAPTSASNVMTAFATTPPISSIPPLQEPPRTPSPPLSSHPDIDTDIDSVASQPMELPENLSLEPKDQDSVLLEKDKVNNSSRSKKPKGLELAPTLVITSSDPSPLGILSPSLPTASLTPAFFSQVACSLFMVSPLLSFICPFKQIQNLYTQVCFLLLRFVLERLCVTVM
As to conditions: protein: recombinant; tags: N-terminal GST; dsDNA, one strand shown. In a few lines:
as §1

For another assay, the target named is T4, ETV2 (Homo sapiens, UniProt O00321 1-342).
T4 sequence: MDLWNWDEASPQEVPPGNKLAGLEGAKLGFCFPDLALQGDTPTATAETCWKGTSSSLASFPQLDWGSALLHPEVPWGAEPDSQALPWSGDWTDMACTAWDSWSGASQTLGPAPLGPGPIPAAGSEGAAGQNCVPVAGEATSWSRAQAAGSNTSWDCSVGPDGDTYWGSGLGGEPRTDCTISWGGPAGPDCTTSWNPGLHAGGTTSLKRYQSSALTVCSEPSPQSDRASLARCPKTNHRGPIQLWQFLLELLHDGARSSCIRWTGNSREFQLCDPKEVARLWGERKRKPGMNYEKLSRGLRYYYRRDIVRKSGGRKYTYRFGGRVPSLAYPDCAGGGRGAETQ
As to conditions: protein: recombinant; tags: N-terminal GST; dsDNA, one strand shown. In a few lines:
as §1

The target of the next assay is T5, ELF3 (Homo sapiens, UniProt P78545 1-371).
T5 sequence: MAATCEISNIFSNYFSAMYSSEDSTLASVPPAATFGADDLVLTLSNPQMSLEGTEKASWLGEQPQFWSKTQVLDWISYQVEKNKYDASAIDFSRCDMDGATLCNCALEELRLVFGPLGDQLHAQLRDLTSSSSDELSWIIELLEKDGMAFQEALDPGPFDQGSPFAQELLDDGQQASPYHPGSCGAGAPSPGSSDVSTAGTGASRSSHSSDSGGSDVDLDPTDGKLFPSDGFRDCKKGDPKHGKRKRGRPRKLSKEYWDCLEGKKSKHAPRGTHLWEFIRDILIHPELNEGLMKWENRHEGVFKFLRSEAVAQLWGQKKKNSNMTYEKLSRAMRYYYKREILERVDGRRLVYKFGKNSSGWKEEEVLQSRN
As to conditions: protein: recombinant; tags: N-terminal GST; dsDNA, one strand shown. The method, boiled down:
as §1

Another assay has as its target CRX (Homo sapiens, UniProt O43186 1-299). As to conditions: protein: recombinant; tags: N-terminal GST; dsDNA, one strand shown. In a few lines:
as §1

The target of the next assay is ETV1 (Homo sapiens, UniProt P50549 1-477). As to conditions: protein: recombinant; tags: N-terminal GST; dsDNA, one strand shown. The method, boiled down:
as §1

In a further assay the target is T6, ERF (Homo sapiens, UniProt P50548 1-548).
T6 sequence: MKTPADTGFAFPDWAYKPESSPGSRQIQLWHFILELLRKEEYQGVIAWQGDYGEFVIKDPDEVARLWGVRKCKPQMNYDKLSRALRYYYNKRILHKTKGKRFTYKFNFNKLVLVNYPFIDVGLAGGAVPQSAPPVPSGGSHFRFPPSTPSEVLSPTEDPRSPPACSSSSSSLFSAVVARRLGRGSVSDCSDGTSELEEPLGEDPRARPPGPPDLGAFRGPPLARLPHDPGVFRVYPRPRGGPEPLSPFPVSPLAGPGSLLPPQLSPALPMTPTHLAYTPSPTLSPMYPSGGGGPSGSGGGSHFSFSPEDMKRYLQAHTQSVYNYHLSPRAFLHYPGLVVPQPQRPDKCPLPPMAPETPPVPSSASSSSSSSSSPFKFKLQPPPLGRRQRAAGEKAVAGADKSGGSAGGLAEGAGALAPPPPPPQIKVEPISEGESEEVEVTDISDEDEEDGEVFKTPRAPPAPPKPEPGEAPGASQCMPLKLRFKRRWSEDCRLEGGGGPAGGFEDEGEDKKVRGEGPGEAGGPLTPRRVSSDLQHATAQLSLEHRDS
As to conditions: protein: recombinant; tags: N-terminal GST; dsDNA, one strand shown. The method, boiled down: as §1

The next assay concerns the target T7, ETV3L (Homo sapiens, UniProt Q6ZN32 1-361).
T7 sequence: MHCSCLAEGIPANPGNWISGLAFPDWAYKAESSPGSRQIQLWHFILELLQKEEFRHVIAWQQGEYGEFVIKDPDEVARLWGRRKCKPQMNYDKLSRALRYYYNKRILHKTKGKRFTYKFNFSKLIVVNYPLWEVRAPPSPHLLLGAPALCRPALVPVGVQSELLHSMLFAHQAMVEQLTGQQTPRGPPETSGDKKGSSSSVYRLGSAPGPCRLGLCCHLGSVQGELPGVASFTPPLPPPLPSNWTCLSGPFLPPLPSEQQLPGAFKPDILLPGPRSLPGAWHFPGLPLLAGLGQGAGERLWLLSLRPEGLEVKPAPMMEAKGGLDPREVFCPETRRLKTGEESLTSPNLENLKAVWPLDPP
As to conditions: protein: recombinant; tags: N-terminal GST; dsDNA, one strand shown. The method, boiled down: as §1

The next assay addresses T8, ETS2 (Homo sapiens, UniProt P15036 1-469).
T8 sequence: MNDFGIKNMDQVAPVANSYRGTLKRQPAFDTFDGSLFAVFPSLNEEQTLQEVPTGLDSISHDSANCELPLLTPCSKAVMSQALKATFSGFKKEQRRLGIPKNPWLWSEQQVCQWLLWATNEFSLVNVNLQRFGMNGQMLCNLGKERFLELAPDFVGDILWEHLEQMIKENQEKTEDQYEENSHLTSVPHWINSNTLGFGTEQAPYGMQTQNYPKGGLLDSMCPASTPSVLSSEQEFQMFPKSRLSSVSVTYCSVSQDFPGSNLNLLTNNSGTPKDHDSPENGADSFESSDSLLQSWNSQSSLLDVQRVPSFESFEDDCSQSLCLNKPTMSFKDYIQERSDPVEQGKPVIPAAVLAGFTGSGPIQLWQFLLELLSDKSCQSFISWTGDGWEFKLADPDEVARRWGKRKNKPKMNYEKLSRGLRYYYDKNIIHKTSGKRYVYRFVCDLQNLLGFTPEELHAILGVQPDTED
As to conditions: protein: recombinant; tags: N-terminal GST; dsDNA, one strand shown. The method, boiled down:
as §1

In another assay the target is T9, SPDEF (Homo sapiens, UniProt O95238 1-335).
T9 sequence: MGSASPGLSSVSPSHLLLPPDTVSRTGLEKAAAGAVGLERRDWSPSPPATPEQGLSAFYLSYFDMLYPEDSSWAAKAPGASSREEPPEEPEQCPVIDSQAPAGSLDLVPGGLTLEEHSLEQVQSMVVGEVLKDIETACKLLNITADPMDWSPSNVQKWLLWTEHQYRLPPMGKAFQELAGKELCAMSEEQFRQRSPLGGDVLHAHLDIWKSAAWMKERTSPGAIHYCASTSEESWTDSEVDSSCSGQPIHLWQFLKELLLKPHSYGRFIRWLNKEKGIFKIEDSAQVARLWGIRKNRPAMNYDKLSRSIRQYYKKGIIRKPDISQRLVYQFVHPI
As to conditions: protein: recombinant; tags: N-terminal GST; dsDNA, one strand shown. The method, boiled down:
as §1

A further assay addresses T10, ETV7 (Homo sapiens, UniProt Q9Y603 1-341).
T10 sequence: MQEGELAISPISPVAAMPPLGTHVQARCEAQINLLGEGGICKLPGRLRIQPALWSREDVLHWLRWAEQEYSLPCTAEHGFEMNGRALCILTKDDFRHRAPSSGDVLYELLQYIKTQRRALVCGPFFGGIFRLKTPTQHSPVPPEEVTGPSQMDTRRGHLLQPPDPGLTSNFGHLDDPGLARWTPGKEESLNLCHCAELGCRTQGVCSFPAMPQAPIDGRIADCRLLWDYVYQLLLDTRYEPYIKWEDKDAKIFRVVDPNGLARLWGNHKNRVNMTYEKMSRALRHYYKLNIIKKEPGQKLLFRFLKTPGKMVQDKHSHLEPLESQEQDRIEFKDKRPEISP
As to conditions: protein: recombinant; tags: N-terminal GST; dsDNA, one strand shown. The method, boiled down:
as §1

A further assay deals with T11, ELF5 (Homo sapiens, UniProt Q9UKW6-2 1-255).
T11 sequence: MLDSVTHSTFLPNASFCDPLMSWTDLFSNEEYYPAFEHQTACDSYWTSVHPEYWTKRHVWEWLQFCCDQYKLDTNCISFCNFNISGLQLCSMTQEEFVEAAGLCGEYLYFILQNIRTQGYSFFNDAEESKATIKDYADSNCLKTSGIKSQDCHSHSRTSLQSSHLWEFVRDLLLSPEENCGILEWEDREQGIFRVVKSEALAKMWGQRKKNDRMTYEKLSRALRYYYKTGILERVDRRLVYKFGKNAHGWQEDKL
As to conditions: protein: recombinant; tags: N-terminal GST; dsDNA, one strand shown. The method, boiled down:
as §1

A further assay deals with T12, ETV3 (Homo sapiens, UniProt P41162-2 1-143).
T12 sequence: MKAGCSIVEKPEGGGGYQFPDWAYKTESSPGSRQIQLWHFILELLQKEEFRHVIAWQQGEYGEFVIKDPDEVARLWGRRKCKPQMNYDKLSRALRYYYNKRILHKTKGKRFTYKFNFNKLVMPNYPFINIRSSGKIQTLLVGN
As to conditions: protein: recombinant; tags: N-terminal GST; dsDNA, one strand shown. The method, boiled down: as §1

For the next assay, the target named is ETV6 (Homo sapiens, UniProt P41212 1-452). As to conditions: protein: recombinant; tags: N-terminal GST; dsDNA, one strand shown. The method, boiled down:
as §1

Chain of ETV5 (P41161 whole entry): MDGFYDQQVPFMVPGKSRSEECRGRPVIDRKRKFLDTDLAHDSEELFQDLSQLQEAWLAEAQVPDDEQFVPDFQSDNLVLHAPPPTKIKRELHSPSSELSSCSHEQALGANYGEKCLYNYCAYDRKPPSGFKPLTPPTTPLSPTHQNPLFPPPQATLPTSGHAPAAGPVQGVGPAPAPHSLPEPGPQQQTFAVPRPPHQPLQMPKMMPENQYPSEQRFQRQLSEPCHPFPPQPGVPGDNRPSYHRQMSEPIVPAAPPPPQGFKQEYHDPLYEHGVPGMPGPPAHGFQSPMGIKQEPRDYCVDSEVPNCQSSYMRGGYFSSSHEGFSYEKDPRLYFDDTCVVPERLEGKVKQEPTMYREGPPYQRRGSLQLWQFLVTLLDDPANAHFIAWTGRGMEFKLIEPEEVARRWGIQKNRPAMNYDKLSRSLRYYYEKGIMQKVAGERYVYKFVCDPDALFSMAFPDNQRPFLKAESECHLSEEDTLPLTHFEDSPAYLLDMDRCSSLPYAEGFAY
Chain of ETV6 (P41212 whole entry): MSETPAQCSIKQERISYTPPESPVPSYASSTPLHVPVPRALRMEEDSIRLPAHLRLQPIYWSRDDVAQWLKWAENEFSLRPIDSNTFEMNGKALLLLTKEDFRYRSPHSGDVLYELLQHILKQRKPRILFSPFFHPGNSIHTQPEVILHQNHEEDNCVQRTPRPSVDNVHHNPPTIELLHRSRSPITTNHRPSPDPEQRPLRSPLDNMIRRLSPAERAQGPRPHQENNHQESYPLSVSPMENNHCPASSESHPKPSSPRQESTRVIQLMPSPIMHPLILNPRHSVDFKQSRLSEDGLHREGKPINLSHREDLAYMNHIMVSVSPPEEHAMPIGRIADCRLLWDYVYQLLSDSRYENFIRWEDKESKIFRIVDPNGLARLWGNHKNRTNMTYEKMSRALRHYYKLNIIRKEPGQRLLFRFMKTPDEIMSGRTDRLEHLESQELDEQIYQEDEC
Chain of HSF1 (Q00613 whole entry): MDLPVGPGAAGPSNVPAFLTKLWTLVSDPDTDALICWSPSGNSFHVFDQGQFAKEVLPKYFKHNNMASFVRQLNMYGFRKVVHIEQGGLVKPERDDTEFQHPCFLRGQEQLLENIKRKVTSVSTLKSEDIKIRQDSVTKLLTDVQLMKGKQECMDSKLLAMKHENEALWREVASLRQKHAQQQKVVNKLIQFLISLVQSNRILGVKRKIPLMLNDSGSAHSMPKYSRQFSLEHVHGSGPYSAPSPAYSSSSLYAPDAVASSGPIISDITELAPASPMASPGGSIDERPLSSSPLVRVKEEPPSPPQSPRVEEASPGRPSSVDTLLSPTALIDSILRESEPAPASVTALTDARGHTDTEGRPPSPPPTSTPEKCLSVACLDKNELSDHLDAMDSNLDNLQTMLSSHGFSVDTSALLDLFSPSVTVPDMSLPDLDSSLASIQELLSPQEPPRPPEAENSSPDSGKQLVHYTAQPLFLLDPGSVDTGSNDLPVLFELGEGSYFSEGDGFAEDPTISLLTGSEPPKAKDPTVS
Chain of CRX (O43186 whole entry): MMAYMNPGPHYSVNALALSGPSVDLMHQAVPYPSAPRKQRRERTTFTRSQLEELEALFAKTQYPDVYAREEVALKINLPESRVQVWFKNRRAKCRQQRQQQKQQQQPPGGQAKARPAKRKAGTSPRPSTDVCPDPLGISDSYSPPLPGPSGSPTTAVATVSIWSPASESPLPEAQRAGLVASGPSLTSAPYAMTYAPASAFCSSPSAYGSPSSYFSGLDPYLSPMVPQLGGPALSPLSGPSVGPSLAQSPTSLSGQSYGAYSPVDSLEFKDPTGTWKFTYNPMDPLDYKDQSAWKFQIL
Chain of ELF4 (Q99607 whole entry): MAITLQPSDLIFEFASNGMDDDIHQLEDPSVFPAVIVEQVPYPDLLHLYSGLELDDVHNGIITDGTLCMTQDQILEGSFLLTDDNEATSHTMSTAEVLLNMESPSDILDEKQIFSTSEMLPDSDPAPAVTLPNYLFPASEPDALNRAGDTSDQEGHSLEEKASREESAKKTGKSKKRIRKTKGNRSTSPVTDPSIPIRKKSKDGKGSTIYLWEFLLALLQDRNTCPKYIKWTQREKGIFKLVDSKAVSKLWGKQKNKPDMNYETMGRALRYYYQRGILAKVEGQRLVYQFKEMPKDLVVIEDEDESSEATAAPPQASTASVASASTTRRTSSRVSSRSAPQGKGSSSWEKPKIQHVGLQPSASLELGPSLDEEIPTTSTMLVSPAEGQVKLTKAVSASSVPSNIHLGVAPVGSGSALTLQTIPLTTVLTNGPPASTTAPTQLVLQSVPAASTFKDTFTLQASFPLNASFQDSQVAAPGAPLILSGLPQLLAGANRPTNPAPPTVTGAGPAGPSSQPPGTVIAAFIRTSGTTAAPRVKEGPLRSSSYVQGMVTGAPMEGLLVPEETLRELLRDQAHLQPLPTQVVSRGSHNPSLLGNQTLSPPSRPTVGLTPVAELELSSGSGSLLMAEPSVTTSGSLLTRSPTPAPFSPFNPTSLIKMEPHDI
Chain of ETV1 (P50549 whole entry): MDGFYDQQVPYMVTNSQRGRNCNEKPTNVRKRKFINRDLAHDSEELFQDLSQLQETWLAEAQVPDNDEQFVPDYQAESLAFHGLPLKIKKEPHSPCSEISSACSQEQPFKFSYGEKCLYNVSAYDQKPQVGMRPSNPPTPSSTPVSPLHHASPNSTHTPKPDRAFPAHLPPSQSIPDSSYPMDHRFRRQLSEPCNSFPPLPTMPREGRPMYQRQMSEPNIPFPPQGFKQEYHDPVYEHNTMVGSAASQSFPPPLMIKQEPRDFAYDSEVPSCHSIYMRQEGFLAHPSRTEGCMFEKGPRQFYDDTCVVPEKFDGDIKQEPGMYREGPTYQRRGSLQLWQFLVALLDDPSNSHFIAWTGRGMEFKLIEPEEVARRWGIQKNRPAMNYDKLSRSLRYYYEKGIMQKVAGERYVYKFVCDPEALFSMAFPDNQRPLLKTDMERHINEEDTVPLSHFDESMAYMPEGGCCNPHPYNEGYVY

On to TCAAAC, for which the binding signal in the assay with FEV is 1.21 fold enrichment (6-mer frequency, TF over GST control); with ETV5, 1.17 fold enrichment (6-mer frequency, TF over GST control); with HSF1 it was 1.03 fold enrichment (6-mer frequency, TF over GST control); in the assay with SPIC, 1.19 fold enrichment (6-mer frequency, TF over GST control); in the assay with ELF4 it was 1.21 fold enrichment (6-mer frequency, TF over GST control); in the assay with ELK4 it was 1.28 fold enrichment (6-mer frequency, TF over GST control). Further, the binding signal in the assay with ETV2 was 1.3 fold enrichment (6-mer frequency, TF over GST control); with ELF3, 1.24 fold enrichment (6-mer frequency, TF over GST control); in the assay with CRX, 1.14 fold enrichment (6-mer frequency, TF over GST control); with ETV1, 1.29 fold enrichment (6-mer frequency, TF over GST control); with ERF, 1.18 fold enrichment (6-mer frequency, TF over GST control); in the assay with ETV3L it was 1.09 fold enrichment (6-mer frequency, TF over GST control). The binding signal was 1.19 fold enrichment (6-mer frequency, TF over GST control) with ETS2; 1.15 fold enrichment (6-mer frequency, TF over GST control) with SPDEF; 1.11 fold enrichment (6-mer frequency, TF over GST control) with ETV7; 1.12 fold enrichment (6-mer frequency, TF over GST control) with ELF5; 1.21 fold enrichment (6-mer frequency, TF over GST control) in the assay with ETV3; 1.19 fold enrichment (6-mer frequency, TF over GST control) in the assay with ETV6.
